From PubChem
A selection: hits, their analogues and other compounds. The true share with any hit is near 9%.
KinaseGlo FLuc = Kinase-Glo luciferase inhibition (counter-screen). Potency, µM (series often up to 38.3 µM), inactives show at the highest dose activity change, negative = inhibition, hits mostly inhibitors. Kinase-Glo luciferase, ATP luminescence, 8 min. AID 1379. Q27757. actives 0.28% (n = 200,000); also: % is scaled to controls: 0 for no effect and ±100 for the full control effect; nearly all actives have a fitted effect of over 60% in size
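Recombinant Kinase-Glo luciferase, 10 uM ATP (linear range), luciferin; imidazole pH 7.2 / KCl / MgCl2 / Tween / BSA buffer; 8 min RT; luminescence.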
HttQ103 aggreg = inhibitors of mutant huntingtin aggregate formation in PC12 cells; actives 1.1% (n = 220,000); AID 1688; Potency, µM (series often up to 46.1 µM), inactives show top-dose activity change, negative = inhibition, hits mostly inhibitors; PC12 HttQ103-GFP aggregates, Acumen cytometry, 40 h; also: % is scaled to controls: 0 for no effect and ±100 for the full control effect; nearly all actives have a fitted effect of over 60% in size
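PC12/HTTQ103-GFP, ecdysone-inducible; teb 100 nM; cpd qHTS titration; GFP aggregates read on laser cytometer, Ex 488/Em 500-530 nm.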
ALDH1A1 block = blocks purified human ALDH1A1 activity; P00352; Purified ALDH1A1, NADH fluorescence, propionaldehyde substrate; Potency, µM (titrated, usually from 75.3 µM), for inactives: at the highest dose activity, negative = inhibition, hits mostly inhibitors; actives 7.3% (n = 220,000); AID 1030; active = well fitted inhibition curve with a large enough effect, not every such curve was filed as active; inconclusive = small, poorly fitted or top-dose-only effect, or another doubt; inactive = no such curve, though single readings can be large or run the other way;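 also: plate controls were no enzyme wells and a reference inhibitor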
LMNA splice mod = modulators of lamin A splicing | Potency, µM (titrated, usually from 46.1 µM), inactives show top-dose ratio change, negative = inhibition, most hits filed as inhibitors | HeLa LMNA splicing GFP/RFP minigene ratio, 48 h | actives 0.01% (n = 200,000); active = well fitted inhibition curve with a large enough effect in the signal ratio, with a control signal flat, not every such curve was filed as active; inconclusive = small, poorly fitted or top-dose-only effect, or effect the other way, or a change in a side signal; the % refers to the signal ratio; also: % is scaled to controls: 0 for no effect and ±100 for the full control effect
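S3 HeLa stable clones carrying a lamin A-EGFP splicing minigene plus DsRed2 were seeded at 600 cells/well in Opti-MEM with 2% FBS, pin-dosed and incubated 48 h at 37°C. Acumen cytometry (488 nm) gave the GFP/RFP total-intensity ratio.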
HTT ATP protect = protects HTT-Q103 PC12 cells, measured by ATP; PC12 HTT-Q103 induced, cytoprotection, ATP luminescence, 40 h; Potency, µM (doses to about 56.4 µM), inactives show cytoprotection (ATP increase), actives largely listed as activators; actives 0.14% (n = 230,000); AID 1471; also: % of control where 0% means no effect; nearly all actives have a fitted effect of over 45% in size
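Huntington model: PC12 line, ecdysone-inducible HTTQ103 exon1–GFP, tebufenozide 100 nM. Test articles in a dose series. Endpoint luminescence from cellular ATP.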
HPGD block = HPGD (human) dehydrogenase inhibition. Potency, µM, for inactives: at the top dose activity change, negative = inhibition, usual class: inhibitors. purified HPGD, NADH fluorescence kinetic, PGE2 substrate. AID 894. P15428. actives 4.3% (n = 150,000); active = well fitted inhibition curve with a large enough effect, not every such curve was filed as active; inconclusive = small, poorly fitted or top-dose-only effect, or another doubt; inactive = no such curve, though single readings can be large or run the other way; also: % is scaled to controls: 0 for no effect and ±100 for the full control effect
Target sequence (P15428 whole entry, looked up): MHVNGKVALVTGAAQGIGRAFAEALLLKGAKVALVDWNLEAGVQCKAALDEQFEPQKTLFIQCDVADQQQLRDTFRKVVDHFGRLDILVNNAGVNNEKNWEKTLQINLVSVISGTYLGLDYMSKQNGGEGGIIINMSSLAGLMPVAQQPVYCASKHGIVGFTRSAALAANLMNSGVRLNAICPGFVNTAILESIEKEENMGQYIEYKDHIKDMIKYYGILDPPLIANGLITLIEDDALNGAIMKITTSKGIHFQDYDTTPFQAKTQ
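NADH formation kinetics: reaction with 30 uM PGE2 and 1 mM NAD+ (final), 20 nM enzyme, Tris-HCl pH 8 with Tween 20, after 15 min compound preincubation at room temperature. Fluorescence change, last versus first of five reads.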
* marks the source's active call; other numbers are inactive results; ? = inconclusive; nt = not tested or not shown; [ ] = remark or other dose. Unless noted, calls follow the shape of the dose curve; as a rule, active = well fitted curve in the direction sought with a large enough effect; inconclusive = small, poorly fitted or top-dose-only effect, or another doubt; inactive = no such curve, though single readings can be large; an effect the other way counts as inactive or inconclusive. Potency is read from the fitted curve at half-maximal effect.

SMILES	KinaseGlo FLuc	HttQ103 aggreg	ALDH1A1 block	LMNA splice mod	HTT ATP protect	HPGD block
COc1ccc(N=N/C(=C\O)C(=O)c2ccco2)cc1	-8%	-10%	7.9µM*	-13%[46 µM]	14%[10 µM]	nt
CC(=O)c1ccc(-c2nnc(CCC(=O)N(C)Cc3cccc4cnccc34)o2)s1	nt	-9%[9.22 µM]	?	nt	-16%[10 µM]	nt
Cc1ccc(OCCn2cc(C#N)c3ccccc32)cc1	0%	-22%	-10%	-8%	28%[10 µM]	-6%
CC(C)NC(=O)c1nn2c(C(F)(F)F)cc(-c3ccco3)nc2c1Cl	0%	10%[9.22 µM]	-1%	20%[46 µM]	?	nt
COc1cccc(S(=O)(=O)NCc2ccc(C(=O)NCC3CCCO3)cc2)c1 (configuration not stated)	1%	4%	14µM*	-1%	17%[10 µM]	16µM*
COc1cc(/C=C2/NC(=O)N(Cc3ccccc3F)C2=O)cc(OC)c1O	nt	10%	10µM*	nt	-42%	nt
CC(=O)c1ccc(N2CCN(C(=O)c3ccco3)CC2)c(F)c1	2%	?	3.5µM*	8%	31%	16µM*
CCSCCOC(=O)C1=C(C)NC(=O)NC1c1ccc2c(c1)OCO2 (configuration not stated)	6%	-18%	14µM*	-6%	-39%	-14%
COc1ccc(Cn2ccnc2CO)cc1[N+](=O)[O-]	-2%	?	6.3µM*	nt	?	nt
Cc1ccc(NC(=O)c2ccoc2C)cc1C	10µM*	2%	5%	-1%	nt	-13%
COc1ccc(NS(=O)(=O)CC23CCC(CC2=O)C3(C)C)cc1 (configuration not stated)	2%	4%	7.9µM*	6%	15%	-14%
O=C1c2ccccc2C(=O)N1CCc1nc2ccccc2c(=O)n1Cc1ccco1	-2%	-7%	-15%	?	-7%	-8%
O=C(c1ccc(C#CC2(O)CCCCC2)cc1)N1CCN(C(c2ccccc2)c2ccccc2)CC1	2%	8%[9.22 µM]	25µM*	?	-57%	-16%
NC(=S)N1OC[C@@H]2COc3ccc4ccccc4c3[C@@H]21	3%	?	13µM*	nt	9%	nt
O=C(CN(C(=O)c1ccc(Cl)cc1)N1C(=O)C2CCCCC2C1=O)c1ccc(Cl)cc1 (configuration not stated)	0%	-4%	-8%	3%	-24%	-1%
CC(C)NC(=O)c1ccc2c(=O)n(CC3CCCO3)c(=S)[nH]c2c1 (configuration not stated)	1%	-16%	1.4µM*	nt	-42%	nt
O=C(C(=O)N1CCN(C(=O)c2ccco2)CC1)c1c[nH]c2ccccc12	1%	-13%	2%	11%[9.22 µM]	-8%	nt
CCC(=O)N1N=C(c2ccccc2)CC1c1ccc([N+](=O)[O-])cc1 (configuration not stated)	-1%	5%	?	6%	-11%[0.074 µM]	-12%
Cc1nc2scc(-c3cccs3)c2c(=O)n1CC(=O)O	-1%	-3%	3%	0%	6%	-30%
Cc1cc(OCC(=O)Nn2cnnc2)c(C)cc1Br	-2%	-2%	8%	-4%	5%[10 µM]	-3%
CCOC(=O)c1ccc(-n2c(-c3ccco3)nc3ccccc3c2=O)cc1	-5%	-6%	?	-4%	-8%[10 µM]	-6%
CN(C)c1ccc(/C=N/N=C/c2ccccc2O)cc1	-20%	-5%	13µM*	-6%	2%[10 µM]	-7%
COc1ccc2c(c1OC)C(=O)OC2[C@H]1c2c(cc3c(c2OC)OCO3)CCN1C (some centres not stated)	1%[17.1 µM]	22%	0%[20.9 µM]	6%	-7%	0%
CCOc1cccc(/C(O)=C2/C(=O)C(=O)N(CCN3CCOCC3)C2c2ccncc2)c1 (configuration not stated)	-3%	nt	22µM*	nt	nt	nt
Cc1ccc(C)c(NC(=S)NCCSc2ccc(Cl)cc2)c1	7%	-14%	-6%	?	0%[0.074 µM]	-16%
SMILES	KinaseGlo FLuc	HttQ103 aggreg	ALDH1A1 block	LMNA splice mod	HTT ATP protect	HPGD block
COc1cc(N2CCCC2)c(OC)cc1/C=c1/sc2nc3ccccc3n2c1=O	-14%	-3%	16µM*	6%	-5%	0%
COc1cc(OC)cc(C(=O)NCC(=O)N2CCC(C)CC2)c1	-5%	3%	5%	?	2%[10 µM]	-18%
Cc1ccc(C(=C2C3C=CC2C2C(=O)NC(=O)C32)c2ccc(C)cc2)cc1 (configuration not stated)	-6%	-18%	0.89µM*	12%	17%	-3%
CCOC(=O)N1CCC(N(C(=O)Nc2ccc(Cl)c(Cl)c2)C(C)CC)CC1 (configuration not stated)	3%	?	?	?	18%[10 µM]	20µM*
O=C(CSc1ncnc2ccccc12)NCc1ccco1	-2%	24%	22%	-1%	12%[10 µM]	16µM*
COC(=O)Cn1c(C)nc([N+](=O)[O-])c1Br	-1%	?	1%	-9%[9.22 µM]	-19%	nt
O=Cc1cc([N+](=O)[O-])ccc1N1CCOCC1	-1%	-13%	?	7%	17%[10 µM]	-3%
CCCOc1ccc(CC(=O)NNC(=S)Nc2ccccc2)cc1Br	2%	-9%	18µM*	?	33%[10 µM]	?
NS(=O)(=O)c1ccc(CCNC(=O)CSc2nc3ccccc3c(=O)n2CCN2CCOCC2)cc1	-3%	-12%	-12%	nt	-18%	nt
CC1CCCCC1NS(=O)(=O)c1ccc(S(=O)(=O)N2CCN(CCC#N)CC2)cc1 (configuration not stated)	1%	-2%	?	-8%	20%	4%
CC(C)CCn1c(SCc2ccc(Cl)cc2)nc2c1c(=O)[nH]c(=O)n2C	-2%	10%	11µM*	?	-42%	25µM*
COC(=O)CCCC(=O)N1CCCC(C(=O)c2ccc(OC)cc2C)C1 (configuration not stated)	1%	-3%[9.22 µM]	2.5µM*	nt	16%[10 µM]	nt
C/C(=N\NC(=O)c1ccc(CN(C)S(=O)(=O)c2ccc(C)cc2)cc1)c1ccc(OC(F)F)cc1	nt	-8%	25µM*	?	2%[10 µM]	nt
CC1CCCCN1C(=O)c1cnn2c(C(F)(F)F)cc(-c3ccco3)nc12 (configuration not stated)	1%	9%	-5%	8%	-7%	7.1µM*
COc1ccc(-n2cc(C(=O)c3cc(Cl)ccc3O)cc(C#N)c2=O)cc1	-1%	17%	13%	-18%[46 µM]	-13%	nt
CC(=O)Nc1nnc2n1CCS2	nt	nt	nt	-19%[46 µM]	nt	nt
Cc1cc(Cl)ccc1N(CC(=O)NCCSCc1ccco1)S(C)(=O)=O	0%	-13%[9.22 µM]	13µM*	?	-5%[10 µM]	nt
O=C(CSc1ccc2ccccc2n1)NCc1ccc2c(c1)OCO2	-2%	-8%	18µM*	3%[46 µM]	-16%[10 µM]	nt
Cc1cc(NC(=O)c2cnn3c(C(F)(F)F)cc(-c4ccccc4)nc23)no1	2%	23%	-11%	11%	-10%	-21%
COc1ccc(-c2nc3cnc(OC)nc3n(C[C@H]3CCCO3)c2=O)cc1	nt	nt	?	2%	-193%	nt
